Measurements reported in the supplement of paper PMC7411054.
Counter-ions that a name gives are not always drawn.

What was measured:
Assay in all cases: lowest phenotypically active concentration; higher = less potent
Settings in all cases: treatment time: 24 h
A549-CANX-COX4 = system: A549-CANX-COX4
Summary of the method: (§1)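 Each of fifteen gene-edited A549, HepG2 and WPMY1 reporter lines, marked with BFP for segmentation and GFP and RFP/FusionRed, was treated in four wells at 0.3, 1, 3 or 9 µM for 24 h prior to live imaging. Normalisation of per-well live-cell features used solvent control wells. Deviation needed ≥3 of 4 wells beyond the 95th percentile of control Euclidean distances, and reproducibility needed a median replicate Pearson correlation above the 95th percentile of non-replicates. Both were required for phenotypic activity.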

A549-TP53BP1-CLTA = system: A549-TP53BP1-CLTA
Summary of the method: as §1

HepG2-CANX-COX4 = system: HepG2-CANX-COX4
Summary of the method: as §1

HepG2-GM130-SQSTM1 = system: HepG2-GM130-SQSTM1
Summary of the method: as §1

HepG2-TUBA1B-RELA = system: HepG2-TUBA1B-RELA
Summary of the method: as §1

WPMY1-ACTB-RAB5A = system: WPMY1-ACTB-RAB5A
Summary of the method: as §1

WPMY1-GM130-SQSTM1 = system: WPMY1-GM130-SQSTM1
Summary of the method: as §1

WPMY1-TP53BP1-CLTA = system: WPMY1-TP53BP1-CLTA
Summary of the method: as §1

WPMY1-CANX-COX4 = system: WPMY1-CANX-COX4
Summary of the method: as §1

WPMY1-TUBA1B-RELA = system: WPMY1-TUBA1B-RELA
Summary of the method: as §1

Measured: lowest phenotypically active concentration

O=C(NOC[C@H](O)CO)c1ccc(F)c(F)c1Nc1ccc(I)cc1F
1 µM: A549-CANX-COX4 | WPMY1-ACTB-RAB5A | WPMY1-TP53BP1-CLTA
3 µM: WPMY1-GM130-SQSTM1
≤ 0.3 µM: A549-TP53BP1-CLTA | HepG2-CANX-COX4 | HepG2-GM130-SQSTM1 | HepG2-TUBA1B-RELA

CNC(=O)c1cc(Oc2ccc(NC(=O)Nc3ccc(Cl)c(C(F)(F)F)c3)cc2)ccn1 [sorafenib]
9 µM: A549-CANX-COX4 | WPMY1-TUBA1B-RELA
1 µM: WPMY1-GM130-SQSTM1
≤ 0.3 µM: A549-TP53BP1-CLTA | WPMY1-ACTB-RAB5A
not listed: WPMY1-TP53BP1-CLTA
3 µM: all other assays above

O=C(Nc1cccnc1)N1CCC(Cc2cccc(Oc3ccc(C(F)(F)F)cn3)c2)CC1
9 µM: A549-CANX-COX4 | A549-TP53BP1-CLTA | HepG2-TUBA1B-RELA | WPMY1-GM130-SQSTM1

CNc1nc(-c2ccc3c(N)n[nH]c3c2)cc(N2C[C@@H](C(=O)NC3CCCCC3)CC[C@H]2C)n1
1 µM: WPMY1-ACTB-RAB5A | WPMY1-CANX-COX4 | WPMY1-TUBA1B-RELA
9 µM: HepG2-TUBA1B-RELA
≤ 0.3 µM: WPMY1-GM130-SQSTM1 | WPMY1-TP53BP1-CLTA
3 µM: all other assays above

CC[C@]12CCCN3CCc4c(n(c5ccccc45)C(=O)C1)[C@@H]32 [Eburnamonine (-)]
3 µM: WPMY1-TP53BP1-CLTA
not listed: HepG2-CANX-COX4 | HepG2-GM130-SQSTM1 | WPMY1-GM130-SQSTM1
9 µM: all other assays above

CN1CCN(C(=O)CN[C@H]2C[C@@H]2c2ccc(OCc3ccccc3)cc2)CC1 [RN 1 dihydrochloride]
3 µM: HepG2-GM130-SQSTM1 | HepG2-TUBA1B-RELA
not listed: HepG2-CANX-COX4
9 µM: all other assays above

CC(=O)Nc1ccc(C(=O)Nc2ccccc2N)cc1
9 µM: WPMY1-TUBA1B-RELA
1 µM: A549-CANX-COX4 | HepG2-CANX-COX4 | HepG2-GM130-SQSTM1
3 µM: all other assays above

CN1CCN([C@H]2CC[C@H](n3cc(-c4ccc(Oc5ccccc5)cc4)c4c(N)ncnc43)CC2)CC1
1 µM: A549-CANX-COX4 | HepG2-CANX-COX4 | WPMY1-TP53BP1-CLTA
not listed: WPMY1-CANX-COX4
≤ 0.3 µM: all other assays above

CC(C)(C)c1nc(-c2cccc(NS(=O)(=O)c3c(F)cccc3F)c2F)c(-c2ccnc(N)n2)s1 [dabrafenib]
≤ 0.3 µM: A549-TP53BP1-CLTA | HepG2-CANX-COX4 | HepG2-GM130-SQSTM1 | HepG2-TUBA1B-RELA
1 µM: A549-CANX-COX4 | WPMY1-ACTB-RAB5A | WPMY1-CANX-COX4 | WPMY1-TUBA1B-RELA

Cc1cc2c(F)c(Oc3ncnn4cc(OC[C@@H](C)O)c(C)c34)ccc2[nH]1 [brivanib]
3 µM: WPMY1-ACTB-RAB5A | WPMY1-TP53BP1-CLTA
not listed: WPMY1-GM130-SQSTM1
9 µM: all other assays above

COc1cc2c(N3CCN(C(=O)Nc4ccc(OC(C)C)cc4)CC3)ncnc2cc1OCCCN1CCCCC1 [tandutinib]
3 µM: HepG2-TUBA1B-RELA
not listed: WPMY1-TP53BP1-CLTA
9 µM: all other assays above

COc1cc2nc(N3CCN(C(=O)C4COc5ccccc5O4)CC3)nc(N)c2cc1OC (stereo unspecified) [doxazosin]
≤ 0.3 µM: WPMY1-GM130-SQSTM1
not listed: HepG2-CANX-COX4 | WPMY1-TUBA1B-RELA
9 µM: all other assays above

Cc1nc(Nc2ncc(C(=O)Nc3c(C)cccc3Cl)s2)cc(N2CCN(CCO)CC2)n1 [dasatinib]
≤ 0.3 µM: all assays above

Cc1ccc(NC(=O)CCCCCC(=O)Nc2ccccc2N)cc1
9 µM: HepG2-CANX-COX4 | HepG2-TUBA1B-RELA | WPMY1-ACTB-RAB5A | WPMY1-GM130-SQSTM1 | WPMY1-TUBA1B-RELA
3 µM: all other assays above

COc1cc2c(NC3CCN(C(C)C)CC3)nc(N3CCC(F)(F)CC3)nc2cc1OCCCN1CCCC1
≤ 0.3 µM: HepG2-GM130-SQSTM1 | HepG2-TUBA1B-RELA | WPMY1-GM130-SQSTM1
3 µM: A549-TP53BP1-CLTA
9 µM: A549-CANX-COX4
1 µM: all other assays above

CC[C@H](CO)Nc1nc(NCc2ccccc2)c2ncn(C(C)C)c2n1 [Roscovitine]
3 µM: HepG2-CANX-COX4 | HepG2-TUBA1B-RELA
not listed: WPMY1-GM130-SQSTM1
9 µM: all other assays above

CN(C)CCCN1c2ccccc2Sc2ccc(Cl)cc21 [chlorpromazine]
not listed: WPMY1-GM130-SQSTM1
9 µM: all other assays above

CCN(CC)CCNc1ccc(CO)c2sc3ccccc3c(=O)c12 [hycanthone]
3 µM: WPMY1-GM130-SQSTM1
not listed: HepG2-CANX-COX4
9 µM: all other assays above

CN1CCCC(n2nc(Cc3ccc(Cl)cc3)c3ccccc3c2=O)CC1 (stereo unspecified) [azelastine]
not listed: HepG2-CANX-COX4
9 µM: all other assays above
